EPAC2 antag = validation of human EPAC2 antagonists; 1.7% of 16,000 active; Q8WZA2; Potency, µM (top dose mostly 112 µM), without a hit: at the highest dose activity, negative = inhibition, hits mostly inhibitors; EPAC2 Rap1B BODIPY-GDP exchange, fluorescence; AID 1645886;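 further: 100% = activation by cAMP agonist control; nearly all actives have a fitted effect of over 40% in size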
Target sequence (Q8WZA2 whole entry, looked up): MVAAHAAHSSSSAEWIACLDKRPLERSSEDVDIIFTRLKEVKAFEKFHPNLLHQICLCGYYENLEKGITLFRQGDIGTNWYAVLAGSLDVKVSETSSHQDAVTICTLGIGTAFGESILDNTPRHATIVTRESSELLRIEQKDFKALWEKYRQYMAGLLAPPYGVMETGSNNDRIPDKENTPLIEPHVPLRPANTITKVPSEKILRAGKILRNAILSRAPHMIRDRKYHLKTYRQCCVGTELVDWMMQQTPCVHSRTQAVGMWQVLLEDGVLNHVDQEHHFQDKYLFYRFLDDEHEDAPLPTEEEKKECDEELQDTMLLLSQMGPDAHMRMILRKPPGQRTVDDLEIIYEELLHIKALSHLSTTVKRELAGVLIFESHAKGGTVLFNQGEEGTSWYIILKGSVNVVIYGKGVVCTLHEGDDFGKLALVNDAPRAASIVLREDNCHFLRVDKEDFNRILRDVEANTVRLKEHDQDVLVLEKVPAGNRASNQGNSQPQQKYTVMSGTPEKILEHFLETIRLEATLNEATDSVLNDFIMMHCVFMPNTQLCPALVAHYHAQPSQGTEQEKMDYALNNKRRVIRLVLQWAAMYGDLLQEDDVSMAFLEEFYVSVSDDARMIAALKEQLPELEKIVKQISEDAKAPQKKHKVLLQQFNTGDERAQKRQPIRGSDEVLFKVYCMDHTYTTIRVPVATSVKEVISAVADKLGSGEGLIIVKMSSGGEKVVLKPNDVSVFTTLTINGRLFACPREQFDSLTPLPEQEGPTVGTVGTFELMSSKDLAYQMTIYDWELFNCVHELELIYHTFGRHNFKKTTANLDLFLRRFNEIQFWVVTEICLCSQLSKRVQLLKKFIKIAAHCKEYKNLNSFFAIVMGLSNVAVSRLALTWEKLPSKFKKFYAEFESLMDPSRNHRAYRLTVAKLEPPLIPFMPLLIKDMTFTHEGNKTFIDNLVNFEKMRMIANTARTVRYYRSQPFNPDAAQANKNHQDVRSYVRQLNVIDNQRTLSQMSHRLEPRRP
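Fluorescent exchange read-out: 100 nM EPAC2 with 250 nM RAP1B–BODIPY-GDP and 50 uM GDP; BODIPY-GDP release lowers fluorescence. Read at 480/540 nm every 5 min for 30 min at room temperature; normalized to 6.5 mM cAMP.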
EPAC1 ag val = human EPAC1 agonism, validation; O95398; EPAC1 Rap1b BODIPY-GDP exchange, fluorescence; Potency, µM, for the others: max response, positive = active, most hits filed as activators; 1% of 16,000 active; AID 1645883; further: nearly all actives have a fitted effect of over 70% in size
The depositor's hits bear a star; i = inactive; ? = inconclusive; ! = not confirmed by another sample; [ ] = another dose, or the depositor's remark. In the library only some 2.9% were active in any assay of this set; here they are far more common. The call rests on the fitted dose curve; in most records, active means well fitted curve in the direction sought with a large enough effect; inconclusive means small, poorly fitted or top-dose-only effect, or another doubt; inactive means no such curve, though single readings can be large; an effect the other way counts as inactive or inconclusive. Unless noted, on the % scale 0 is the no-effect control and ±100 the full control effect; potency means the concentration at half of the fitted maximal effect.

SMILES	EPAC2 antag	EPAC1 ag val
CC(C(=O)O)c1cccc(Oc2ccccc2)c1 (stereo not drawn)	-18.7%	5.4%
COC(=O)c1ccccc1-c1cc(C)cc2c1OC(CNC(=O)c1ccn(C)n1)C2 (stereo not drawn)	?	1.3%
CC(=O)Nc1ccc(SC[C@H](C)CN2CC[C@H](C(C)(C)C)CCC2=O)cc1	56.2µM*	-0.8%
c1cncc(CNc2ccnc(-c3cccnc3)n2)c1	5.9%	20.1%
C=CCCCCCCCCCCCC(O)CC(O)COC(C)=O (stereo not drawn)	?	-118.3%
O=C1NC(=O)[C@H]2[C@@H]1[C@@H]1C=C[C@H]2C1	-10.3%	7.5%
CCOC(=O)/C=C/c1ccc2oc3ccccc3c(=O)c2c1	-15.3%	-0.8%
Nc1ccc2cc3ccc(N)cc3nc2c1	i	100µM*
O=C(c1ccncc1)N1CCC2(CC1)CN(c1cccc(-c3ccccc3)c1)C2	-40.8%	?
CC(C)c1c(O)ccc2c1CCC1[C@@](C)(CO)CCC[C@@]21C (stereo partly drawn)	-22.1%	28.5%
Cc1cc(C)c(S(=O)(=O)Nc2cccc(C(F)(F)F)c2)c(C)c1	39.8µM*	-10.5%
COc1cccc(N2[C@@H](CC(C)=O)c3cc(C(F)(F)F)ccc3S2(=O)=O)c1	?	-1.9%
COCCn1c(=O)c(C)nc2cnc(Nc3cccc(OC)c3)nc21	-9.1%	-5.9%
COc1cc2c(cc1O)CCN[C@]21CS[C@@H]2c3c(OC(C)=O)c(C)c4c(c3[C@H](COC1=O)N1[C@@H]2[C@H]2c3c(cc(C)c(OC)c3O)C[C@@H]([C@@H]1O)N2C)OCO4	15.9%[239 µM]	-45.3%
CCCCCCCCCCCCCCCCCCOCC(COP(=O)([O-])OCC[N+](C)(C)C)OC (stereo not drawn)	7.3%	-23.5%
COCCn1c(=O)c(CCc2ccccc2)nc2cnc(Nc3cccc(OC)c3)nc21	-30.3%	112µM*
COc1ccc(CN2CCC3(CC2)c2ccccc2[C@@H](NC(=O)c2ccccc2OC)[C@@H]3O)cc1O	4.4%	-14.1%
CC(/C=C/c1cccc(Oc2ccc(F)cc2)c1)N(O)C(N)=O (stereo not drawn)	79.4µM*	4.0%
O=C(Oc1ccccc1)N1CCC2(CCCN(c3cccc(-c4ccccc4)c3)C2)CC1	-19.3%	?
COc1cc(C)c(CN2CCOc3ccc(C(O)c4cccnc4)cc3C2)cc1C (stereo not drawn)	-22.5%	5.8%
CCC(C)[C@H]1COCCS(=O)(=O)N1Cc1ccc(Br)cc1 (stereo partly drawn)	10µM*	-123.9%
OCCN1CCN(CCCN2c3ccccc3Sc3ccc(C(F)(F)F)cc32)CC1	50.1µM*!	17.3%
CC(=O)OC1CCC2(C)C(CCC3(C)C2C(=O)C=C2C4CC(C)(C(=O)OCCN5CCCCC5)CCC4(C)CCC23C)C1(C)C (stereo not drawn)	-11.7%	-10.5%
COCCn1c(=O)c(-c2cccc(C#N)c2)nc2cnc(Nc3ccccc3)nc21	9.9%	112µM*
C=CCCCCCCCCCCCC(O)CC(O)CO (stereo not drawn) (tested in a mixture with another compound)	39.8µM*	-143.2%
SMILES	EPAC2 antag	EPAC1 ag val
CCN1CCCC1CNC(=O)c1cnn(-c2nccc(-c3cccs3)n2)c1C(C)C (stereo not drawn)	?	9.9%
CC(C)(C)c1ccc(CN2CCN(C(c3ccccc3)c3ccc(Cl)cc3)CC2)cc1 (stereo not drawn)	-19.8%	3.8%
CCCCC(CC)CN=C(N)NC(N)=NCCCCCCN=C(N)NC(N)=NCC(CC)CCCC (stereo not drawn)	56.2µM*	-49.0%
COc1cc(CNc2nc(C)c(-c3ccn(C4Cc5ccccc5C4)n3)s2)cc2c1OCO2	-12.0%	?
CN1CCN(CCCN2c3ccccc3Sc3ccccc32)CC1	3.4%	8.8%
CSc1nc(C(=O)N2CCc3c(cnc(C)c3CNC(=O)c3ccc4c(c3)OCO4)C2)cs1	-8.0%	5.5%
COc1cccc(-c2nc3cc4c(cc3cc2CN(C(=O)c2csc(C)n2)C2CC2)CCC4)c1OC	-2.0%	0.5%
CC1(C)[C@@H](O[C@H]2O[C@H](C(=O)O)[C@@H](O)[C@H](O)[C@H]2O[C@@H]2O[C@H](C(=O)O)[C@@H](O)[C@H](O)[C@H]2O)CC[C@]2(C)[C@H]3C(=O)C=C4[C@@H]5C[C@@](C)(C(=O)O)CC[C@]5(C)CC[C@@]4(C)[C@]3(C)CC[C@@H]12	?	-18.2%
N[C@@H](Cc1ccc(O)c(O)c1)C(=O)O	1.0%	-0.6%
Cc1cc(N(C)C)cc(C)c1/C=C/c1ccnc2ccccc12	-23.4%	100µM*
CCCN=C(N)NCCC[C@H](N)C(=O)O	-23.0%	-1.9%
CO[C@H]1C[C@@H]2CC[C@@H](C)[C@@](O)(O2)C(=O)C(=O)N2CCCC[C@H]2C(=O)O[C@H]([C@H](C)C[C@@H]2CC[C@@H](O)[C@H](OC)C2)CC(=O)[C@H](C)C=C(C)[C@@H](O)[C@@H](OC)C(=O)[C@H](C)C[C@H](C)/C=C/C=CC=C1C	?	-64.1%
CN(C)C(=O)c1ccc(/C=C/c2ccnc3ccccc23)cc1	19.8%	?
COc1ccc(/C=C/C(=O)c2cc(O)ccc2O)cc1	?	9.4%
CCOC(=O)C[C@H]1c2ccc(C(F)(F)F)cc2S(=O)(=O)N1c1cccc(OC)c1	44.7µM*	-49.9%
COc1ccc2ccccc2c1CN1CCC2(CCC(CNC(=O)c3ccccc3)O2)CC1 (stereo not drawn)	9.1%	-15.5%
Cc1ccccc1CNc1ncnc2c1ncn2[C@@H]1O[C@H](CO)[C@@H](O)[C@H]1O	7.7%	-25.8%
COC(=O)N1CCC2(CCCN(c3cccc(-c4ccccc4)c3)C2)CC1	-25.1%	112µM*
COCCn1c(=O)c(-c2cccs2)nc2cnc(N(C)C)nc21	42.7%	112µM*
CCCCC/C=C\CCC(=O)N[C@H]1[C@H](Oc2c3cc4cc2Oc2ccc(cc2Cl)[C@@H](O[C@@H]2O[C@H](CO)[C@@H](O)[C@H](O)[C@H]2NC(C)=O)[C@@H]2NC(=O)[C@H](NC(=O)[C@@H]4NC(=O)[C@H]4NC(=O)[C@@H](Cc5ccc(c(Cl)c5)O3)NC(=O)[C@H](N)c3ccc(O)c(c3)Oc3cc(O)cc4c3)c3ccc(O)c(c3)-c3c(O[C@H]4O[C@H](CO)[C@@H](O)[C@H](O)[C@@H]4O)cc(O)cc3[C@@H](C(=O)O)NC2=O)O[C@H](CO)[C@@H](O)[C@@H]1O	35.2%	-122.2%
O=C(O)c1ccccc1[O-].O=C(O)c1ccccc1[O-].[Zn+2]	4.5%	2.7%
CC(O)(COc1ccccc1)c1ccc2c(c1)CN(Cc1cccn1-c1ccccn1)CCO2 (stereo not drawn)	-15.9%	-5.5%
COc1cccc(Nc2ncc3nc(-c4cc(F)cc(F)c4)c(=O)n(C4CC4)c3n2)c1	-5.9%	100µM*
COc1cc2c(cc1OC)-c1cc(=Nc3c(C)cc(C)cc3C)n(C)c(=O)n1CC2	14.1µM*!	?
CC(C)c1nc(C(=O)N2CCOc3ccc(CN4CCN(c5ccccn5)CC4)cc3C2)cs1	-21.6%	2.5%
SMILES	EPAC2 antag	EPAC1 ag val
COc1ccc(Nc2ncc3nc(-c4cccs4)c(=O)n(Cc4cccc(OC)c4)c3n2)cc1	12.4%	?
CCCCCCOc1ccccc1C(N)=O	?	-10.1%
c1ccc(Nc2nc(-c3ccc4c(c3)OCO4)nc3ccccc23)cc1	-26.2%	100µM*
CC1(C)C(O)CC[C@]2(C)C1CC[C@@]1(C)C2C(=O)C=C2[C@@H]3C[C@@](C)(C(=O)O)CC[C@@]3(C)CCC21C (stereo partly drawn)	7.08µM*	-3.5%
CC(C)(C)CC(=O)OCC(=O)[C@@]12OC(C)(C)O[C@@H]1C[C@H]1[C@@H]3CCC4=CC(=O)C=C[C@]4(C)[C@@]3(F)[C@@H](O)C[C@@]12C	1.4%	18.0%
Cc1cccc(N(C)C(=S)Oc2ccc3c(c2)CCC3)c1	-12.1%	23.9%
CC(=O)c1ccc2c(c1)N(CCCN1CCN(CCO)CC1)c1ccccc1S2	53.9%	6.6%
COCC(=O)N1CCC2(CCCN(c3ccc(-c4ccccc4)cc3)C2)CC1	-9.9%	-6.6%

Screens deposited in PubChem BioAssay by National Center for Advancing Translational Sciences (NCATS).
